High-throughput results deposited in PubChem by National Center for Advancing Translational Sciences (NCATS).
In the library only some 2.8% were active in any assay of this set; here they are far more common.
BRCA1 expr act: increases BRCA1 expression; MCF7-BRCA1-FFLuc reporter, luminescence, 48 h; response scale: scaled: vehicle 0%, 10 µM genistein 100%; Potency, µM (doses to about 46.1 µM), for inactives: at the top dose activation, actives largely listed as activators; 380,000 compounds, 1.1% hits; AID 624202; further: nearly all actives have a fitted effect of over 80% in size
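Using MCF7 cells harboring a BRCA1 firefly luciferase reporter, plated 2 h before compound pinning, the screen measured luminescence after 48 h incubation. Responses were normalized to DMSO and 10 microM genistein, then fitted for concentration-effect.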
GLP1R ag: activates the human GLP-1 receptor; P43220; HEK293 GLP-1R CRE-luciferase, luminescence, 4-6 h; cells express a hypersensitive GLP-1R form; Potency, µM (top dose mostly 45.6 µM), without a hit: top-dose activation, most hits filed as activators; 380,000 compounds, 0.007% hits; AID 624172; further: % of control where 0% means no effect
Target sequence (P43220 whole entry, looked up): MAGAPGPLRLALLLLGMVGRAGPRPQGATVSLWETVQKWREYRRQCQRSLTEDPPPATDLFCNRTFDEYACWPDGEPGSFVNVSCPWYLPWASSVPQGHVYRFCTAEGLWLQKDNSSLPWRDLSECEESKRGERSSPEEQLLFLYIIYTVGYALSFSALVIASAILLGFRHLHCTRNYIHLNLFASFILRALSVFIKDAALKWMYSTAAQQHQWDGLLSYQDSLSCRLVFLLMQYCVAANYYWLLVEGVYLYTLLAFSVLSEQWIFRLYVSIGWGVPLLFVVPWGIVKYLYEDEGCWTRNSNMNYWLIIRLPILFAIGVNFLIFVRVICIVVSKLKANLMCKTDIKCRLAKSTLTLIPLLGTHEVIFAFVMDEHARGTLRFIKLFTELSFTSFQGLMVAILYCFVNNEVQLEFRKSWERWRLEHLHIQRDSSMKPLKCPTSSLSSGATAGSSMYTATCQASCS
GLP1R inv ag: GLP-1 receptor (human) inverse agonism. 410,000 compounds, 1.6% hits. HEK293 GLP-1R CRE-luciferase, luminescence, 24 h; GLP-1R form is constitutively active. Potency, µM (series often up to 38.3 µM), without a hit: top-dose activity change, negative = inhibition, usual class: inhibitors. P43220; further: on the % scale 0 is the no-effect control and ±100 the full control effect; nearly all actives have a fitted effect of over 55% in size
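GLP-1R inverse agonism mode: basal reporter luminescence in engineered HEK293 cells measured after one day of compound exposure at 37 deg C, with a 12 min room-temperature detection step.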
GLP1R cytotox: cytotoxicity counter-screen for GLP-1 receptor inverse agonists; HEK293 cAMP-luciferase reporter cells, luminescence, 24 h; Potency, µM (doses to about 38.3 µM), for inactives: at the highest dose activity change, negative = inhibition, most hits filed as inhibitors; 410,000 compounds, 0.13% hits; AID 624418;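 further: loss of luciferase light is scored as toxicity; on the % scale 0 is the no-effect control and ±100 the full control effect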
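1536-well qHTS counterscreen of the MLSMR; 200 cells/uL, 12 h pre-incubation, 23 nL cpd, 24 h at 37 deg C 5% CO2, luciferase detection reagent, 12 min RT, luminescence. Inhibition = undesired.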
Mito fusion act: blocks mitochondrial division or promotes mitochondrial fusion | S. cerevisiae fusion-defective mutant growth rescue, CellTiterGlo 48 h | Potency, µM (highest dose often 46.1 µM), inactives show at the top dose growth rescue (activation), hits mostly activators | 320,000 compounds, 0.23% hits | AID 485298; further: % of control where 0% means no effect; nearly all actives have a fitted effect of over 45% in size
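Yeast fusion mutant, YPEG (non-fermentable carbon), compound, 48 h at 37C non-permissive; CellTiterGlo added, 10 min RT, luminescence read. Rescued growth = division inhibition.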
Starred values were filed as active, the others as inactive; [ ] = remark or other dose. The call rests on the fitted dose curve; in most records, active means well fitted curve in the direction sought with a large enough effect; inconclusive means small, poorly fitted or top-dose-only effect, or another doubt; inactive means no such curve, though single readings can be large; an effect the other way counts as inactive or inconclusive. Potency means the concentration at half of the fitted maximal effect.

CN(C)CCCN(C(=O)c1cc(-c2cccs2)nc2ccccc12)c1nc2c(F)cccc2s1 was read as BRCA1 expr act -61.2%, GLP1R ag 2.8%, GLP1R inv ag inconclusive, GLP1R cytotox inconclusive and Mito fusion act -20.6%.
Screening Cn1c(=O)c2c(nc(SCc3nc(N)nc(N4CCCCC4)n3)n2C)n(C)c1=O returned BRCA1 expr act 43.1%, GLP1R ag -3.7%, GLP1R inv ag 19.0%, GLP1R cytotox -0.8% and Mito fusion act -4.1%.
Screening Cn1c2ccccc2c(=O)c2cc(NCCCN3CCOCC3)ccc21 returned BRCA1 expr act inconclusive, GLP1R ag 9.7%, GLP1R inv ag 7.0% and GLP1R cytotox 188.7%.
`O=C(Nc1ccc(C(=O)N2CCCCC2)cc1)C1CC1` gave BRCA1 expr act 4.8%, GLP1R ag -1.3%, GLP1R inv ag 6.0% and GLP1R cytotox 0.4%.
Cc1[nH]c2ccc(C(=O)OCCN(C)C)cc2c1C was read as BRCA1 expr act 57.6%, GLP1R ag 19.2%, GLP1R inv ag -14.3%, GLP1R cytotox 10.2% and Mito fusion act -6.7%.
Screening Cc1ccc(NS(=O)(=O)c2ccc3[nH]c4c(c3c2)CCCCC4)cc1 returned GLP1R inv ag 11.2µM* and GLP1R cytotox inconclusive.
For COc1ccc(OC)c(-c2csc(NC(=O)COC(=O)C3(C)CC3(Cl)Cl)n2)c1 (centres undefined) the results were BRCA1 expr act -25.2%, GLP1R ag 17.3%, GLP1R inv ag inconclusive, GLP1R cytotox -7.6% and Mito fusion act 15.8µM*.
Screening Cc1ccc(NC(=S)NCCc2ccccc2)nc1 returned BRCA1 expr act 99.1%, GLP1R ag inconclusive, GLP1R inv ag inconclusive, GLP1R cytotox inconclusive and Mito fusion act 2.5%.
Screening COc1ccc(-c2csc(NC(=O)c3ccccc3NS(=O)(=O)c3ccc(F)c(F)c3)n2)cc1 returned BRCA1 expr act -26.9%, GLP1R ag 0.5%, GLP1R inv ag inconclusive, GLP1R cytotox inconclusive and Mito fusion act -4.5%.
Screening CCN(CC)c1ccc(C(=O)Nc2cccc(F)c2)cc1 returned BRCA1 expr act inconclusive, GLP1R ag 25.0%, GLP1R inv ag 5.62µM*, GLP1R cytotox -28.6% and Mito fusion act 14.1%.
Screening O=C(O)c1ccc(Nc2nc3c(s2)CCCC3)cc1 returned BRCA1 expr act inconclusive, GLP1R ag -5.4%, GLP1R inv ag 1.78µM*, GLP1R cytotox -12.4% and Mito fusion act 1.6%.
`O=C(/C=C1\SC(=O)NC1=O)Nc1ccc(F)cc1` gave BRCA1 expr act -2.4%, GLP1R ag -6.8%, GLP1R inv ag 0.5%[7.66 µM], GLP1R cytotox 7.1%[7.66 µM] and Mito fusion act -5.6%.
For CCCn1cnc2c(SCc3ccccc3F)nc(N)nc21 the results were BRCA1 expr act 10µM*, GLP1R ag inconclusive, GLP1R inv ag 36.0% and GLP1R cytotox 2.8%.
`c1ccc(COc2ncnc3c2ncn3CCCNC2CCN(Cc3ccccc3)CC2)cc1` gave BRCA1 expr act -82.1%, GLP1R ag -1.1%, GLP1R inv ag 7.08µM* and GLP1R cytotox inconclusive.
C[C@H](NC(=O)C1CCN(S(=O)(=O)c2ccccc2)CC1)C(=O)NCc1ccc(F)cc1 was read as BRCA1 expr act 7.7%, GLP1R ag -5.1%, GLP1R inv ag 8.6%, GLP1R cytotox 3.8% and Mito fusion act 1.5%.
Screening O=C(Nc1ccc(N2CCOCC2)c(S(=O)(=O)Nc2ccccc2Cl)c1)c1ccc(F)cc1 returned BRCA1 expr act -65.8%, GLP1R ag 1.0%, GLP1R inv ag 10µM* and GLP1R cytotox -5.8%.
Screening CN(C)CCCN(C(=O)CCOc1ccccc1)c1nc2c(F)cccc2s1 returned BRCA1 expr act -60.1%, GLP1R ag -4.9%, GLP1R inv ag inconclusive, GLP1R cytotox inconclusive and Mito fusion act -5.7%.
CCN(CC(=O)Nc1ccc2c(c1)OCCO2)C(=O)c1cc(Cl)nc2ccccc12 was read as BRCA1 expr act -16.0%, GLP1R ag -1.1%, GLP1R inv ag -5.4%, GLP1R cytotox -7.2% and Mito fusion act 0.4%.
`COc1ccc(-c2coc3cc(O[C@@H]4O[C@H](CO)[C@@H](O)[C@H](O)[C@H]4O)c(OC)cc3c2=O)cc1` gave BRCA1 expr act 11.2µM*, GLP1R ag -3.1%, GLP1R inv ag 12.1% and GLP1R cytotox -17.3%.
`O=c1c2ccccc2c(C=NCCCN2CCOCC2)c(O)n1Cc1ccccc1` gave BRCA1 expr act 3.7%, GLP1R ag 19.4%, GLP1R inv ag inconclusive, GLP1R cytotox -10.2% and Mito fusion act -5.2%.
Screening CCOC(=O)C1=C(c2ccccc2)NC(SCC(=O)NC2CCCCC2)=C(C#N)C1c1ccco1 (centres undefined) returned BRCA1 expr act -45.9%, GLP1R ag 1.5%, GLP1R inv ag -0.1%, GLP1R cytotox inconclusive and Mito fusion act -0.8%.
Screening O=C(OCC(=O)N1CCCC1)c1ccccc1O returned BRCA1 expr act 20µM*, GLP1R ag 2.8%, GLP1R inv ag 3.2%, GLP1R cytotox -4.4% and Mito fusion act -9.3%.
For OC1CC2CCC(C1)N2CCCN1c2ccccc2Sc2ccc(Cl)cc21 (centres undefined) the results were BRCA1 expr act -83.3%, GLP1R ag 8.7%, GLP1R inv ag 2.82µM* and GLP1R cytotox 0.0%.
Screening O=C(Nc1ccc(F)cc1)c1ccccc1 returned BRCA1 expr act 11.2µM*, GLP1R ag -4.3%, GLP1R inv ag 9.6%, GLP1R cytotox 1.9% and Mito fusion act -2.6%.
CCN(Cc1ccccc1)S(=O)(=O)c1ccc(C(=O)N(CCCN(C)C)c2nc3cc(OC)ccc3s2)cc1 was read as BRCA1 expr act -72.3%, GLP1R ag 7.5%, GLP1R inv ag inconclusive, GLP1R cytotox inconclusive and Mito fusion act -3.4%.
`CCNCc1nc2cc(Cl)ccc2c(=O)[nH]1` gave BRCA1 expr act 7.7%, GLP1R ag 3.5%, GLP1R inv ag 10µM*, GLP1R cytotox inconclusive and Mito fusion act -3.0%.
CCN(C(=O)c1cnc(N2CCN(c3ncccn3)CC2)c2ccccc12)c1cccc(Cl)c1 was read as BRCA1 expr act -69.4%, GLP1R ag -4.1%, GLP1R inv ag 10µM*, GLP1R cytotox -19.0% and Mito fusion act 3.4%.
CN(C)c1ccc(NC(=S)c2ccccn2)cc1 was read as BRCA1 expr act inconclusive, GLP1R ag -15.8%, GLP1R inv ag 5.62µM*, GLP1R cytotox -27.0% and Mito fusion act -10.8%.
For CN1CCCN(C(=O)/C=C/c2ccc(F)cc2)CC1 the results were BRCA1 expr act 13.8%, GLP1R ag -0.6%, GLP1R inv ag -0.9%, GLP1R cytotox 0.2% and Mito fusion act -6.0%.
